According to PubChem BioAssay (NCATS):
Records with an inconclusive call do not appear. Calls of active or inactive are those of the source. Calls follow the shape of the full dose curve.

Experiment: qHTS Assay for Lipid Storage Modulators (AID 1519); as to activity change, negative = inhibition: % is scaled to controls: 0 for no effect and ±100 for the full control effect
Conditions: Drosophila S3 cells, BODIPY lipid droplet/cell ratio, laser cytometry, cells loaded with oleic acid
Source text: NIH Molecular Libraries Probe Production Centers Network [MLPCN]
NIH Chemical Genomics Center [NCGC]
Assay Submitter (PI): Beller, Mathias; Max-Planck-Institut fur Biophysikalische Chemie
NCGC Assay Overview: Storing lipids as a reservoir for energy or the anabolism of elementary metabolites is a common feature of probably all cells and is conserved from bacteria to humans. The universal cellular lipid storage organelle is the so-called lipid storage droplet (LD). Although ubiquitous, LDs share a simple structure composed of a hydrophobic core that harbors the storage lipids, which is shielded by a droplet-specific phospholipid monolayer to which proteins are attached. The current model of LD biogenesis involves an incorporation of the lipid core into the membrane leaflets of the endoplasmic reticulum (ER) followed by a subsequent budding-like maturation of a LD, which ultimately pinches off. Once released, LD volume can increase by localized lipogenesis or fusion of existing droplets. Storage lipids are re-mobilized enzymatically by lipase activity. Lipase regulation in the adipocyte is heavily studied and involves multiple components including catecholamine signaling, the LD-associated proteins Perilipin and comparative gene identification-58 (CGI-58) and at least two lipases named hormone sensitive lipase (HSL) and adipocyte triglyceride lipase (ATGL). LD regulation outside of the adipocyte is poorly understood and only few components are known. However, there is an urgent need to learn more about ectopic fat depots as mislocalized storage of lipids, for example in the liver or muscle, is an eminent health problem associated with insulin resistance or the metabolic syndrome. We developed a laser-scanning cytometer assay to enable 1,536-well screening and combined the results of the small molecules screen with an RNAi database based on lipid storage.
NCGC Assay Protocol Summary:
We dispensed 4 uL of cells at 1.25 x 10^6 cells/mL into LoBase Aurora COC 1,536-well plates (black walled, clear bottom) with a bottle-valve solenoid-based dispenser (Aurora) to obtain 5,000 cells/well. Triacsin C (Sigma-Aldrich T-4540), an inhibitor of long-chain fatty acyl CoA synthetase that blocks synthesis of triglycerides, was used as a positive control for lipid under-storage. A total of 23 nL of compound solution of different concentrations were transferred to the assay plates using a Kalypsys pin tool equipped with a 1,536-pin array containing 10-nL slotted pins (FP1S10, 0.457-mm diameter, 50.8 mm long; V&P Scientific). One microliter of oleic acid (400 uM) was added, and the plate was lidded with stainless steel rubber gasket lined lids containing pinholes. […] Fluorescence was detected by excitation of the fluorophores with a 488-nm laser on an Acumen Explorer (TTP Lab Tech). The total intensity in channel 1 (500-530 nm) reflected lipid droplet accumulation. […] The ratio of the total intensity in PMT channel 1 over total intensity of channel 3 was also calculated. Percent activity was computed relative to an internal control (100% inhibited lipid droplet deposition due to the presence of 20 uM Triacsin C), which was added to 32 wells/plate.

[1] = measured here: cell count channel max response
[2] = measured here: lipid channel max response

C[C@H](Oc1ccccc1)C(=O)N[C@@H]1C(=O)N2[C@@H]1SC(C)(C)[C@@H]2C(=O)O
activity change, negative = inhibition (at 25.7 µM (top of the series)): -0.821% (inactive)
max response [1]: -5.3%
max response [2]: -3.26%

NC(=O)c1ccc[n+]([C@@H]2O[C@H](COP(=O)([O-])OP(=O)(O)OC[C@H]3O[C@@H](n4cnc5c(N)ncnc54)[C@@H](O)[C@@H]3O)[C@@H](O)[C@@H]2O)c1
activity change, negative = inhibition (at 25.7 µM (top of the series)): -1.1% (inactive)
max response [1]: -9.17%
max response [2]: -22.7%

COc1ccc(OC)c([C@H](O)CNC(=O)CN)c1
activity change, negative = inhibition (at 25.7 µM (top of the series)): 0.926% (inactive)
max response [1]: 0.279%
max response [2]: -0.25%

NC(=O)c1ncn([C@H]2O[C@@H](CO)[C@@H](O)[C@@H]2O)n1
activity change, negative = inhibition (at 25.7 µM (top of the series)): 1.03% (inactive)
max response [1]: -8.81%
max response [2]: -7.48%

C/C=C(\C)C(=O)OC1c2c(ccc3ccc(=O)oc23)OC(C)(C)C1OC(C)=O (configuration not stated)
activity change, negative = inhibition (at 57.5 µM (top of the series)): -20.9% (inactive)
max response [1]: -0.795%
max response [2]: -21.2%

CC1(O)CC2C(CC1O)C2(C)C (configuration not stated)
activity change, negative = inhibition (at 57.5 µM (top of the series)): 2.85% (inactive)
max response [1]: -5.99%
max response [2]: -2.1%

Cn1nnnc1SCC1=C(C(=O)O)N2C(=O)C(NC(=O)C(OC=O)c3ccccc3)C2SC1 (configuration not stated)
activity change, negative = inhibition (at 57.5 µM (top of the series)): 4.18% (inactive)
max response [1]: 15%
max response [2]: 24.5%

CC1=C2C(O)C(=O)OC3CC4C(C)(C)C(=O)C=C[C@]4(C)C(CC1)[C@@]23C (some centres not stated)
activity change, negative = inhibition (at 57.5 µM (top of the series)): 3.51% (inactive)
max response [1]: 17.8%
max response [2]: 24.5%

COc1ccc2c(c1)[C@]1(C)CCC(=O)C[C@H]1CC2
activity change, negative = inhibition (at 57.5 µM (top of the series)): 8.23% (inactive)
max response [1]: -1.73%
max response [2]: 6.33%

O=c1cc(-c2ccc(O)cc2)oc2ccc(O)cc12
activity change, negative = inhibition (at 57.5 µM (top of the series)): 6.92% (inactive)
max response [1]: 7.61%
max response [2]: 15.4%

C=CC(C1=CC(=O)C(OC)=CC1=O)c1ccc(O)cc1 (configuration not stated)
activity change, negative = inhibition (at 57.5 µM (top of the series)): 12.9% (inactive)
max response [1]: 1.65%
max response [2]: 16.7%

C=C[C@](C)(O)CCC1C(=C)CCC2[C@@](C)(CO)CCC[C@@]12C (some centres not stated)
activity change, negative = inhibition (at 57.5 µM (top of the series)): 2.53% (inactive)
max response [1]: -1.43%
max response [2]: 3.55%

COC(=O)CC1C(C)(C)C(O)C2CC3=C4C=C(OC)OC(c5ccoc5)[C@]4(C)CCC3[C@@]1(C)C2=O (some centres not stated)
activity change, negative = inhibition (at 57.5 µM (top of the series)): -1.2% (inactive)
max response [1]: 2.63%
max response [2]: 3.16%

O=C(CC(=O)c1ccccc1)c1ccccc1
activity change, negative = inhibition (at 57.5 µM (top of the series)): 2.34% (inactive)
max response [1]: -0.636%
max response [2]: 4.72%
